From PubChem BioAssay AID1508600 (Functional Genomics Laboratory (NCATS/FGL), 2020)
Out of some 53,000 sequences screened, about 3,700 (7%) were called active.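 Rule for the calls: active = gene knockdowns whose robust z-score for IL-1 alpha signal is at least 2 or at most -2, so actives lie on both sides; inactive = the rest.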 This excerpt belongs to a sample that is enriched for actives.

test: Components of the Cytosolic LPS Sensing Pathway: Gene Identification via Genome-wide siRNA Screen; settings: RAW264.7 macrophages, IL-1a HTRF, actives lie on both sides, screened at 100 nM (by protocol), cells primed 5 h with Pam3CSK4 first;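 note: robust z of the log signal after scaling to non-targeting control siRNA wells of the plate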
In short: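 RAW264.7 mouse macrophages reverse-transfected with single siRNAs (100 nM final) for 48h, primed with Pam3CSK4 for 5 hours, then transfected with LipidA for 24 hour. Supernatant IL-1a read by HTRF; values normalized to negative-control median, log-transformed robust z-scores.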

Sequence	z-score
CCAUGAUCGCUAGUGAAGCTT against Mrpl24	-0.743 (inactive)
GGAAGUCUAUGGUUUUUAGTT against Csnk2b	2.97 (active)
GCCCAAUCUACACAGACCATT against Slc7a13	-0.939 (inactive)
GGACCUGAAUUCCACUCCUTT against Socs1	-0.147 (inactive)
UCUUACAAACUAGCUCUCCTT against Crabp2	-0.777 (inactive)
GGACCCUUAGGAAAUGUGCTT against S100a10	-1.13 (inactive)
CGUGAAAUAGAUGAUACCUTT against Cdc5l	0.625 (inactive)
GCAACAACCACCAAAUCUATT against Prol1	-1.53 (inactive)
GCUAGGUGAUCAGAGAACUTT against Nsl1	0.222 (inactive)
GGAAGUCCUGGACAUUCAGTT against Nfkbie	5.66 (active)
GGUCAAUGCUACUAAUGAATT against Ankrd61	0.661 (inactive)
CCGCAUGGAGCAUCUAAUATT against Tuft1	0.04 (inactive)
GGGAUGAUUUUGAGAUUUUTT against Dmpk	2.74 (active)
GCAAAACCAUUUCGAAACATT against Slc41a3	0.363 (inactive)
GGCAGUAAAUAGUAAGAAATT against Ccr9	-0.716 (inactive)
GGGUCUGGUUCUGUAACCATT against Pou4f3	-1.94 (inactive)
GGAUGAAGACCUUGAACGGTT against Slc28a3	1.48 (inactive)
GGAGCCUAUACUGAUUUAUTT against Tomm7	2.13 (active)
GGACAAACAAGUGAAAUACTT against Morf4l1	0.209 (inactive)
CCACUUCCUUACGAUUGAUTT against Aadacl4fm1	-2.09 (active)
CUACCUACUCCAUGUGGUGTT against Gpihbp1	-0.55 (inactive)
GGAACUCAUGUGAAGCUCCTT against Ssu72	-0.544 (inactive)
GGUCAAGGAGUUCAUUCUGTT against Matn2	-1.33 (inactive)
GCCUAUCACGAGCUAUGAUTT against Shkbp1	-1.5 (inactive)
GGCCAUCCGCAUUUUUUCCTT against Mex3b	-0.34 (inactive)
GCCCUACCAAAGACACUAGTT against Lrch4	-2.31 (active)
CCCGGUUAGCCUUUGAUUGTT against Lamc3	0.576 (inactive)
GGUCGAUUGAUAUACAAAATT against Gdf6	0.834 (inactive)
CCACUUCUUUCCAUGAACUTT against Slc6a4	0.7 (inactive)
CCUGUCGUUCCUCCUUACATT against Sec11a	-1.29 (inactive)
